Compounds with a hit are over-represented: about 1.1% of the library has one in this group of screens.
Mtb UGM inh – M. tuberculosis UGM enzyme inhibitors, primary screen, biochemical, fluorescence polarization, single point; UDP-galactopyranose mutase (Mycobacterium tuberculosis (strain ATCC 25618 / H37Rv)), …; purified UGM, fluorescence polarization probe displacement; inhibition, % at 10 µM; 320,000 compounds, 0.06% hits; AID 504406, 2011; in the data active = inhibition above about 10%, passing the limit was not always enough
Rv3671c protease – Rv3671c serine protease inhibitors, primary screen, biochemical, fluorescence polarization, M. tuberculosis H37Rv; P9WHR9; inhibition, % at 5.96 µM; 320,000 compounds, 0.048% hits; in the data active = inhibition above about 38%;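 note: extracellular domain of Rv3671c used as enzyme; 0% = enzyme with DMSO and 100% = no enzyme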
SSB-PriA inh – inhibitors of Klebsiella pneumoniae PriA binding to SSB C-terminal tail, primary screen, biochemical, AlphaScreen. PriA–SSB C-terminal tail interaction (Klebsiella pneumoniae). AlphaScreen SSBct-PriA binding, biotinylated peptide. inhibition, % at 33 µM. 430,000 compounds, 0.6% hits. AID 1272365, 2023; in the data active = inhibition mostly above about 37%, no sharp cut-off; inactive = mostly below about 20%;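 note: plate controls were negative control peptide for no effect and reference peptide for full effect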
RecA splice inh – Mtb RecA intein splicing inhibitors, primary screen, biochemical, fluorescence, HTS. AID 2221, 2009. cell-free RecA intein splicing. 290,000 compounds, 0.75% hits. Protein RecA (Mycobacterium tuberculosis (strain ATCC 25618 / H37Rv)), P9WHJ3. inhibition, % (no concentration beside the values); in the data active = inhibition above about 30%;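 note: 0% = vehicle wells and 100% = reference inhibitor control wells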
Target sequence (P9WHJ3 whole entry, looked up, canonical isoform): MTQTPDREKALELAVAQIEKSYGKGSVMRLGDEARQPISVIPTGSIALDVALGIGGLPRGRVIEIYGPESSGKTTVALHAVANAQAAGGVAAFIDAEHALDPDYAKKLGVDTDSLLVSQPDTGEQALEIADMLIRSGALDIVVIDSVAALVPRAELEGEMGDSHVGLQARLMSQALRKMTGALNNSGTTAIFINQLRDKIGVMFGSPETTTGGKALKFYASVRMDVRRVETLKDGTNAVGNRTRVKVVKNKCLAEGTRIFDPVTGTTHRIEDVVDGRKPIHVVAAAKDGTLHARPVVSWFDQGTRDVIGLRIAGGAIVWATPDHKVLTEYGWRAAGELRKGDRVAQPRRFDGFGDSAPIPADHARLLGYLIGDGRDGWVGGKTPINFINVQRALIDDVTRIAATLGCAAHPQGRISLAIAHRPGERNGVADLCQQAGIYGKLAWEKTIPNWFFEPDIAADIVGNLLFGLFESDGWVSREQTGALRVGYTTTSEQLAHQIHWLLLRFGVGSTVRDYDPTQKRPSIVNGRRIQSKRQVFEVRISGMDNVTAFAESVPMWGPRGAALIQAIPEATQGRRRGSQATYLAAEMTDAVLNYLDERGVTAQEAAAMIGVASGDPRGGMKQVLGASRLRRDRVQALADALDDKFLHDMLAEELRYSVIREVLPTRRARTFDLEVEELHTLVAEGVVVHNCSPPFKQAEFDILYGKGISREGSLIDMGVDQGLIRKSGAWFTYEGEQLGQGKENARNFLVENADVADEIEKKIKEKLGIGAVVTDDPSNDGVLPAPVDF
Mtb bLac sens – beta-lactam sensitization of Mtb H37Rv, H37Rv; M. tuberculosis H37Rv growth with meropenem, percent inhibition; inhibition, % at 25 µM; 330,000 compounds, 0.27% hits; AID 434955, 2010; call rule not given here;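 note: growth measured after seven days incubation then overnight dye step; 0% = bacteria only wells and 100% = bacteria with antibiotic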
An asterisk follows results filed as active; i = inactive; . = not tested or not shown; + = active, no number; ! = not active in a repeat.

SMILES	Mtb UGM inh	Rv3671c protease	SSB-PriA inh	RecA splice inh	Mtb bLac sens
CC(=O)Nc1ccc(C(=O)N2CCCCC(c3ccc(Cl)cc3)C2)cc1 (stereo unspecified)	.	.	-22	.	.
C/C(=N\NC(=O)c1cc(C)nc2ccccc12)c1ccccn1	2	4	.	.	95
COc1ccc(-c2cc(=Nc3ccc(C)cc3)c3ccccc3o2)cc1	0	-19	10	4	.
CCc1ccc2nc(N(CCCN(C)C)C(=O)c3ccc(C(=O)c4ccccc4)cc3)sc2c1	-1	-3	47*!	10	98
CCCCCCCCCn1c2c(c(=N)c3c1CCC3)CCCC2	.	.	9	.	.
COc1ccc(NC(=O)Cn2nc(C3CC3)c3cnn(-c4cccc(Cl)c4)c3c2=O)cc1	.	.	-15	.	.
CCCN1CCCc2cc(CCNS(=O)(=O)CCC)ccc21	.	.	112*	.	.
Cc1[nH][nH]c(=O)c1[C@@H](c1ccccc1[N+](=O)[O-])C(C#N)C#N	0	-2	4	62*	-6
Cc1ccc(C)c(NC(=S)/C(=C(\[O-])c2ccc(OC(F)F)cc2)[n+]2ccccc2)c1	-1	-3	.	33*	0
Cc1cc2cc(CNC(=S)NCc3ccccc3)ccc2n1C	-1	6	75*	-1	2
Cc1ccc(N(CC(=O)NN=Cc2cccs2)S(C)(=O)=O)cc1	.	.	2	.	.
COc1ccccc1NC(=O)c1nc(S(=O)(=O)Cc2ccccc2)ncc1Cl	-2	-11	1	3	56
CCOC(=O)c1cnc2cc(C(F)(F)F)ccc2c1NCC(C)O (stereo unspecified)	.	.	2	.	.
C=COC(=O)CSc1snc(SCC(=O)OC)c1C#N	1	-4	-13	33*	9
COC(=O)C(=CNc1cccc2ccccc12)[N+](=O)[O-]	.	.	55*	.	.
COc1ccc(Nc2cc(C)nc(Nc3ccc(NS(=O)(=O)c4cc(C(C)(C)C)ccc4OC)cc3)n2)cc1	.	.	43*	.	.
O=C(Nc1nc2c(s1)CCCC2)C1CCN(c2ccc(-n3cccn3)nn2)CC1	.	.	48*	.	.
CCN(CC)CCN(C(=O)c1ccc(C(=O)c2ccccc2)cc1)c1nc2ccc(OC)cc2s1	5	-6	32	8	-4
COCCN=c1scc(-c2cc(OC)ccc2OC)n1N=Cc1c[nH]c2ccccc12	.	.	66*	.	.
CCN1CCN(Cc2ccc(NC(=O)c3ccc(C)c(NC(=O)c4nccn4C)c3)cc2C(F)(F)F)CC1	0	6	-3	0	-10
CCN(CC)c1ccccc1	0	-14	-3	.	7
COc1ccccc1C1NC=C([N+](=O)[O-])C=C1[N+](=O)[O-] (stereo unspecified)	0	2	45*	-1	-5
O=C1NC(=S)/C(=C/c2cccnc2)S1	.	.	3	.	.
CCN1/C(=C\C=C\c2sc3ccccc3[n+]2CC)Sc2ccccc21	.	.	56*	.	.
C=c1cc(C)ccc1=C1NN=C(NC(=O)c2cc3ccccc3cc2OC)O1	.	.	-6	.	.
SMILES	Mtb UGM inh	Rv3671c protease	SSB-PriA inh	RecA splice inh	Mtb bLac sens
CS(=O)(=O)N(CC(=O)N1CCN(Cc2ccccc2)CC1)c1ccccc1F	2	-2	52*	.	-12
CCOC(=O)c1ccc(NC(=O)c2nc(S(=O)(=O)Cc3ccccc3)ncc2Cl)cc1	1	-34	-4	27	3
O=C(N/N=C/c1c(O)n(Cc2ccc(F)cc2)c(=O)[nH]c1=O)c1ccccc1O	1	-31	.	32*	4
Oc1c(Cl)cc(Cl)cc1/C=N/c1nccs1	-1	12	.	2	14
CC(C)(C)c1ccc(-c2nc(C#N)c(N3CCCCC3)o2)cc1	.	.	73*	.	.
Cc1ccc(C(N)=NOC(=O)N2c3ccccc3Sc3ccccc32)cc1	.	.	57*	.	.
O=C(NC1CCCCC1)N1CCC(n2ccnn2)CC1	.	.	-14	.	.
COc1ccc2c(c1)c(/C=N/Nc1nc3ccccc3[nH]1)c(C)n2C	1	37	+	24	93
CCCCn1c(N)c(C(=O)NCc2cccs2)c2nc3ccccc3nc21	1	-53	-40	75*	12
Cc1ccccc1OCCNc1cc(N2CCN(CCO)CC2)ccc1[N+](=O)[O-]	2	-3	42*	3	67
Cn1c(O)c(C=C2N=c3ccccc3=N2)sc1=S	.	.	0	.	.
COc1ccc([C@H](C)NC(=O)c2ccc(CS(=O)(=O)Cc3ccccc3F)o2)cc1	.	.	-12	.	.

Source: PubChem BioAssay
